Experiment [1] has as its system MCC-13. In words: qHTS assay to identify novel small-molecules to repurpose for Merkel cell carcinoma treatment (AID 1296009). Note: nearly all actives have a fitted effect of over 60% in size. To be noted: MCC and control cell lines, CellTiter-Glo viability, 72 h; series mostly up to 46 µM. An outline of the steps:
(§1)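 Cells were treated for 72 hr at 37 degree celsius with compounds in 8- or 11-point dose response. Viability was read by CellTiter-Glo luminescence, normalized to no-cell (cytotoxicity) and DMSO controls.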

For experiment [2], the system named is MCC-26. Described as above. The settings on record: MCC and control cell lines, CellTiter-Glo viability, 72 h; series mostly up to 46 µM. The essentials:
as §1

In experiment [3] the test system is MKL-1. Described as above. To be noted: MCC and control cell lines, CellTiter-Glo viability, 72 h; series mostly up to 46 µM. The essentials:
as §1

Experiment [4] has as its system MKL-2. The experiment is described as above. To be noted: MCC and control cell lines, CellTiter-Glo viability, 72 h; series mostly up to 46 µM. An outline of the steps:
as §1

The subject of experiment [5] is UISO. Described as above. The settings on record: MCC and control cell lines, CellTiter-Glo viability, 72 h; series mostly up to 46 µM. An outline of the steps:
as §1

The subject of experiment [6] is C33A. Kind of experiment: Primary qHTS to identify gynecologic anti-cancer compounds using libraries of approved drugs and bioactive compounds (AID 1345084). Note: nearly all actives have a fitted effect of over 55% in size. To be noted: Gynecologic cancer cell panel viability, ATPlite luminescence, 48 h; series mostly up to 57.5 µM. An outline of the steps:
(§2)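 48 h compound exposure at 37 C, 5% CO2; five-point qHTS. ATPlite luminescence readout of cell ATP.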

In experiment [7] the test system is CAOV3. The experiment is described as above. The settings on record: Gynecologic cancer cell panel viability, ATPlite luminescence, 48 h; series mostly up to 57.5 µM. An outline of the steps: as §2
Experiment [8] relates to CASKI. The experiment is described as above. To be noted: Gynecologic cancer cell panel viability, ATPlite luminescence, 48 h; series mostly up to 57.5 µM. An outline of the steps: as §2
The test system of experiment [9] is Es-2. Described as above. The settings on record: Gynecologic cancer cell panel viability, ATPlite luminescence, 48 h; series mostly up to 57.5 µM. An outline of the steps:
as §2

The subject of experiment [10] is Hek293T. The experiment is described as above. To be noted: Gynecologic cancer cell panel viability, ATPlite luminescence, 48 h, control line for the selectivity index; series mostly up to 57.5 µM. An outline of the steps:
as §2

Experiment [11] concerns JEG-3. Described as above. To be noted: Gynecologic cancer cell panel viability, ATPlite luminescence, 48 h; series mostly up to 57.5 µM. An outline of the steps:
as §2

Experiment [12] has as its system OV90. The experiment is described as above. The settings on record: Gynecologic cancer cell panel viability, ATPlite luminescence, 48 h; series mostly up to 57.5 µM. An outline of the steps:
as §2

Experiment [13] concerns PA-1. The description is as above. To be noted: Gynecologic cancer cell panel viability, ATPlite luminescence, 48 h; series mostly up to 57.5 µM. The essentials:
as §2

Experiment [14] has as its system SKOV3. Described as above. The settings on record: Gynecologic cancer cell panel viability, ATPlite luminescence, 48 h; series mostly up to 57.5 µM. The essentials:
as §2

Experiment [15] has as its system Tov-21-G. The description is as above. To be noted: Gynecologic cancer cell panel viability, ATPlite luminescence, 48 h; series mostly up to 57.5 µM. An outline of the steps: as §2
For experiment [16], the system named is Tov112D. The experiment is described as above. The settings on record: Gynecologic cancer cell panel viability, ATPlite luminescence, 48 h; series mostly up to 57.5 µM. An outline of the steps:
as §2

Experiment [17] can be described thus: Drug repurposing screens with cells derived from glioblastoma tumor samples (AID 1345199). Note: nearly all actives have a fitted effect of over 40% in size. Note: potency is the fitted concentration of half-maximal effect. The settings on record: GBM patient neurospheres viability, ATP luminescence, 48 h. An outline of the steps:
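Four patient lines of CD133+ GBM neurospheres were screened at several concentrations; hits were retested in those lines plus three slower-growing GBM lines, using 48-hour treatment and ATP-based viability.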

Experiment [18] relates to WaGa. Kind of experiment: qHTS assay to identify novel small-molecules to repurpose for Merkel cell carcinoma treatment (AID 1296009). Note: nearly all actives have a fitted effect of over 60% in size. To be noted: MCC and control cell lines, CellTiter-Glo viability, 72 h; series mostly up to 46 µM. An outline of the steps:
as §1

The subject of experiment [19] is HeLa. In words: Primary qHTS to identify gynecologic anti-cancer compounds using libraries of approved drugs and bioactive compounds (AID 1345084). Note: nearly all actives have a fitted effect of over 55% in size. To be noted: Gynecologic cancer cell panel viability, ATPlite luminescence, 48 h; series mostly up to 57.5 µM. The essentials: as §2
Setting [20] is: at 45.9 µM (top of the series), tumour line B.
The mark [21] stands for this setting: at 45.9 µM (top of the series), tumour line D.
The mark [22] stands for this setting: at 46.1 µM (top of the series), tumour line C.
[23] abbreviates: at 46 µM (top of the series), tumour line A.

The results in this text go back to PubChem BioAssay (NCATS).

Results filed as inconclusive are left out. Values without a mark were called inactive. Activity calls are given as the source filed them. Calls come from the whole dose curve; as a rule, active = well fitted curve in the direction sought with a large enough effect; inconclusive = small, poorly fitted or top-dose-only effect, or another doubt; inactive = no such curve, though single readings can be large; an effect the other way counts as inactive or inconclusive.
% is set by controls: 0 for no effect and ±100 for the full control effect.

With `CCOC(=O)C1=C(C)NC(C)=C(C(=O)OC)C1c1cccc(Cl)c1Cl` (centres undefined), the Potency entry in [1], in experiment [2], in [3], in experiment [4], in experiment [5] and in experiment [6] was “inactive” each time. For the same compound, the Potency entry in [7], in [8], in experiment [9], in [10], in experiment [11] and in experiment [12] was “inactive” in each case. Moreover, the Potency result in experiment [13], in experiment [14], in experiment [15] and in experiment [16] was “inactive” in each case. The activity, negative = cell killing in experiment [17] (setting [20]) was -16.5%. The Potency in [17] (tumour line A) is 12.6 µM (active).
Take `Nc1c2c(nc3ccccc13)CCCC2O` (centres undefined): the Potency entry in [1], in experiment [2], in experiment [3], in experiment [4], in [18] and in experiment [6] was “inactive” in each case. For the same compound, the Potency entry in experiment [7], in experiment [8], in experiment [9], in [19], in [10] and in experiment [11] was “inactive” throughout. The Potency entry in [12], in [13], in experiment [14], in [15] and in [16] was “inactive” in each case. Further, the activity, negative = cell killing in experiment [17] (setting [20]) is 4.45%; in experiment [17] (setting [21]) it was 4.03%; in [17] (setting [22]), -7.2%.
With `CCN(CC)CCNC(=O)c1ccc(NC(C)=O)cc1`, the Potency result in [1], in [2], in experiment [3], in experiment [4], in [5] and in experiment [6] was “inactive” in each case. Also, the Potency entry in experiment [7], in [8], in experiment [9], in [10], in experiment [11] and in experiment [12] was “inactive” in each case. Moreover, the Potency entry in experiment [13], in experiment [14], in experiment [15] and in [16] was “inactive” each time. The activity, negative = cell killing in experiment [17] (setting [20]) is -5.4%; in experiment [17] (setting [21]), 7.82%; in experiment [17] (setting [23]), 7.67%; in experiment [17] (setting [22]) it was -13.9%.
Take `CC(=O)OC(C)C[N+](C)(C)C` (centres undefined): the Potency result in experiment [1], in [2], in experiment [3], in [5], in experiment [18] and in [6] was “inactive” throughout. The Potency entry in [7], in [8], in experiment [9], in experiment [19], in experiment [10] and in experiment [11] was “inactive” throughout. The Potency result in [12], in experiment [13], in experiment [14], in experiment [15] and in experiment [16] was “inactive” in each case. For the same compound, the activity, negative = cell killing was 12% in experiment [17] (at 20 µM (top of the series), tumour line C); 6.44% in experiment [17] (at 21.2 µM (top of the series), tumour line B); -7.66% in experiment [17] (at 21.2 µM (top of the series), tumour line D); -14.4% in experiment [17] (at 21.3 µM (top of the series), tumour line A).
With `CC(C)(C)NCC(O)c1cc(O)cc(O)c1` (centres undefined), the Potency entry in [1], in experiment [2], in experiment [3], in [4], in experiment [5] and in experiment [18] was “inactive” each time. Further, the Potency result in [6], in experiment [7], in experiment [8], in [9], in experiment [19] and in experiment [10] was “inactive” in each case. The Potency entry in [11], in experiment [13], in experiment [14], in experiment [15] and in experiment [16] was “inactive” throughout. Moreover, the activity, negative = cell killing in [17] (setting [20]) is 0.586%; in experiment [17] (setting [21]) it was -16.8%; in experiment [17] (setting [23]) it was -15.6%; in experiment [17] (setting [22]), -15.7%.
For `CCN1CCc2nc(N)oc2CC1`, the Potency result in [1], in [2], in experiment [3], in experiment [4], in experiment [5] and in experiment [18] was “inactive” in each case. Further, the Potency result in [6], in [7], in experiment [8], in [9], in experiment [10] and in [11] was “inactive” each time. Besides, the Potency result in [12], in experiment [13], in [15] and in experiment [16] was “inactive” in each case. Besides, the activity, negative = cell killing in [17] (setting [20]) was -14.6%; in experiment [17] (setting [21]), -6.92%; in experiment [17] (setting [22]), -18.3%.
